Each compound was assayed against Glucose transporter (Leishmania mexicana) (UniProt O61059) (assay: ST_JUDE_LEISH: Cytotoxicity at 2uM final concentration against transgenic Leishmania Mexicana promastigotes LmGT2 that are glucose transport deficient and complemented with the L. Mexicana glucose transporter 2. Activity is measured by DNA content using SYBR green in vitro).
Format: functional

Question: With `O=C(Nc1cccc(CN2CCCN(Cc3cccc(Cl)c3)CC2)c1)c1ccc(Cl)c(Cl)c1` as the compound, how does the inhibition read?
Answer: 4.28%

Question: With `Clc1ccccc1C=NN=c1cc[nH]c2ccccc12` as the compound, how does the inhibition read?
Answer: 5.41%

Question: For `c1cncc(-c2cccc(CNc3nccc(Nc4ccc(OCCN5CCOCC5)cc4)n3)c2)c1`, which inhibition is on record?
Answer: 0.07%

Question: With `Cc1cccc2nc(-c3cccc(-c4ccc(NC(=O)C(=O)c5cccn5C)cc4)c3)[nH]c12` as the compound, how does the inhibition read?
Answer: -2.97%

Question: With `O=C(Nc1ccc2c(c1)CCN(C1CCC1)CC2)c1cn(-c2ccccc2)nc1-c1ccccc1` as the compound, how does the inhibition read?
Answer: 0.52%

Question: Which inhibition does the source give for `CCCn1c(O)nnc1SCC(=O)Nc1cc(C(F)(F)F)ccc1Cl` here?
Answer: 6.33%

Question: `O=C(Cc1ccccc1)NC1(c2ccccc2)CCN(CCc2c[nH]c3ccc(F)cc23)CC1` was tested. Which inhibition did it give?
Answer: -0.69%

Question: With `COc1ccc(NC(=O)/C=C/c2ccc(Cl)c(C(F)(F)F)c2)cc1OCCN(C(C)C)C(C)C` as the compound, how does the inhibition read?
Answer: 5.51%

Question: For `O=C(NCCCCCN1CCC(c2c[nH]c3ccccc23)CC1)Nc1cccc(I)c1`, which inhibition is on record?
Answer: 5.88%

Question: For `CC(CCc1ccccc1)NCC(O)c1cccc([N+](=O)[O-])c1` (centres undefined), which inhibition is on record?
Answer: 1.35%

Question: How did the inhibition turn out when `CCN(c1ccccc1)S(=O)(=O)c1ccc(OC)c(NC(=O)c2cccc(C(F)(F)F)c2)c1` was run?
Answer: 7.82%

Question: Which inhibition does the source give for `COc1ccc(Nc2nc(NCc3cccc(NS(C)(=O)=O)c3)cc(-c3ccc(OC)cc3)n2)cc1` here?
Answer: 1.09%

Question: Which inhibition does the source give for `CC(C)c1ccc(NC(=O)Nc2ccc(CCNCCCc3ccccc3)cc2)cc1` here?
Answer: 0.36%

Question: Which inhibition does the source give for `Cc1nc(C)c(-c2ccc(Br)cc2)c(O)c1Br` here?
Answer: -2.85%

Question: How did the inhibition turn out when `N#Cc1cncc(-c2nc3c(N4CCC(Cc5ccccc5)CC4)cccc3n2C2CCNC2)c1` (centres undefined) was run?
Answer: -0.61%

Question: Which inhibition does the source give for `COc1ccccc1NC(=S)N/N=C/c1ccc(O)cc1O` here?
Answer: 0.42%

Question: How did the inhibition turn out when `COc1cccc(NC(=O)c2nc(N3CCN(c4ccncc4)CC3)ccc2Cl)c1` was run?
Answer: 0.29%

Question: Which inhibition does the source give for `O=C(/C=C/c1ccc(-c2ccccc2)cc1)NCCCCCN1CCC(c2c[nH]c3ccccc23)CC1` here?
Answer: -1.76%

Question: How did the inhibition turn out when `N#Cc1ccc(CN2CCCN(c3ccc(NC(=O)c4ccc(F)cc4)cc3)CC2)cc1` was run?
Answer: 0.81%

Question: For `CCC[C@@H](/C=N/N(C)C(=O)OC(C)(C)C)NC(=O)[C@H](CC(C)C)NC(=O)c1cc2cccc(OC)c2o1`, which inhibition is on record?
Answer: 0.27%

Question: Which inhibition does the source give for `COc1cccc(OC2CCN(C(=O)c3ccc(-c4ccc(N5CCCC5=O)cc4C)cc3)CC2)c1` here?
Answer: 3.06%

Question: Which inhibition does the source give for `CN1CCN(CCCN(Cc2ccc(-c3ccc(CNCc4ccc5c(c4)OCO5)cc3)cc2)C(=O)CCC2CCCC2)CC1` here?
Answer: 1.18%

Question: How did the inhibition turn out when `CN1CCN(c2ccc(-c3cccc(NC(=O)c4ccc5ccccc5c4)c3)nn2)CC1` was run?
Answer: 7.19%

Question: Which inhibition does the source give for `CCOc1cc(-c2nnc3[nH]c(=O)n(C)c(=O)c3n2)ccc1OC(C)C` here?
Answer: -1.04%

Question: With `CC1(C)CCCN(c2ncc(-c3cccc(CNCc4ccccc4O)c3)cn2)C1` as the compound, how does the inhibition read?
Answer: 3.18%

Question: `c1cc(CNCCc2ccncc2)cc(-c2csc(-c3nc4ccccc4[nH]3)c2)c1` was tested. Which inhibition did it give?
Answer: 1.05%

Question: `COc1cccc(Nc2c(C(N)=O)cnc3ccc(-c4ccccc4)cc23)c1` was tested. Which inhibition did it give?
Answer: 1.58%

Question: Which inhibition does the source give for `O=C(Nc1ccc2c(c1)CCN2C1CCN(Cc2ccc(C(F)(F)F)cc2F)C1)c1ccco1` (centres undefined) here?
Answer: 1.6%

Question: Which inhibition does the source give for `Cc1nnsc1C(=O)Nc1cccc(-c2ccc(-c3nc4ccccc4[nH]3)s2)c1` here?
Answer: -0.11%

Question: `Cc1cccc2nc(-c3cccc(-c4cccc(NC(=O)Nc5ccsc5)c4)c3)[nH]c12` was tested. Which inhibition did it give?
Answer: 6.15%

Question: With `Cc1ccc(-c2ccc3c(c2)C=C(C(=O)NC2CCN(CCNC(=O)c4cccs4)CC2)CCC3)cc1` as the compound, how does the inhibition read?
Answer: 2.25%

Question: With `CC1CN(c2nc(NCCc3ccc(O)cc3)nc(NCc3ccccc3-c3ccc(C(F)(F)F)cc3)n2)CC(C)N1` (centres undefined) as the compound, how does the inhibition read?
Answer: 6.55%

Question: `Cc1nc(C)c(-c2ccc(Oc3ccc(Cl)cc3)cc2)c(O)c1I` was tested. Which inhibition did it give?
Answer: 0.03%

Question: With `CC[C@H](C)CNC(=O)c1ccc(-c2cccc(CN3CCC(N4CCCC4)CC3)c2)nc1` as the compound, how does the inhibition read?
Answer: 0.34%

Question: How did the inhibition turn out when `CC(C)Oc1cccc(-c2ccc(C(=O)NCC3CCCN(Cc4cccc(C(F)(F)F)c4)C3)s2)c1` (centres undefined) was run?
Answer: -3%

Question: Which inhibition does the source give for `O=C(Cc1cccs1)NCC(c1ccccc1Cl)c1c[nH]c2ccccc12` (centres undefined) here?
Answer: 1.14%

Question: Which inhibition does the source give for `CCCCc1cc(Cc2cnc(N)nc2N)cc(OC)c1OC` here?
Answer: 0.98%

Question: With `Nc1ncc(-c2ccsc2)c2ccc(-c3ccc4cn[nH]c4c3)cc12` as the compound, how does the inhibition read?
Answer: 5.29%

Question: How did the inhibition turn out when `CCCCCCN1CCCN(Cc2ccc(C(=O)Nc3ccc(F)c(F)c3)cc2)CC1` was run?
Answer: 12.9%

Source: ChEMBL document CHEMBL3433997, “St. Jude Leishmania screening dataset” (2016)
